Reference: PubChem BioAssay
Calls of active or inactive are those of the source.

Experiments:
[1] = binders of probe aFSTL3 on microarray, primary screen, stem cell growth factor project, biochemical, small-molecule microarray, fluorescence 635/667 (AID 1064); conditions: higher = more signal;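 note: measures binding of the biotinylated anti-FSTL3 antibody to printed compounds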
[2] = binders from COS7 lysate, DM2A8 probe, primary screen, torsin A project, cell lysate, small-molecule microarray, fluorescence 635/667 (AID 1065); conditions: higher = more signal, COS7 lysate expressing mutant human TOR1A
[3] = binders of probe aFGF2 on microarray, primary screen, stem cell growth factor project, biochemical, small-molecule microarray, fluorescence 635/667 (AID 1067); conditions: higher = more signal;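 note: measures binding of biotinylated aFGF2 protein to printed compounds on slides; z-score merges feature fluorescence and signal-to-noise across triplicate slides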
[4] = binders of probe aFGF10 on microarray, primary screen, stem cell growth factor project, biochemical, small-molecule microarray, fluorescence 635/667 (AID 1071); conditions: higher = more signal;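 note: score merges 667 nm spot intensity and signal to noise from triplicate slides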
[5] = molecular target: Neurogenic locus notch homolog protein 2 (Homo sapiens) (UniProt Q04721); assay: Notch2 binders on small-molecule microarrays, primary screen, biochemical, small-molecule microarray, 635 nm fluorescence, stem cell growth factors (AID 1073); conditions: Notch2 binding, higher = more signal
[6] = molecular target: Pro-neuregulin-1, membrane-bound isoform (Homo sapiens) (UniProt Q02297); assay: NRG1 binders on small-molecule microarrays, primary screen, psychiatric disease protein project, biochemical, small-molecule microarray, fluorescence 635/667 (AID 1075); conditions: NRG1 binding, 635 nm fluorescence, higher = more signal;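 note: score combines 667 nm spot fluorescence with signal to noise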
[7] = test system: Neuregulin-1 EGF-like domain; assay: binders of neuregulin-1 EGF-like domain, primary screen, biochemical, small-molecule microarray, 635 nm fluorescence (AID 1081); conditions: small-molecule microarray binding, higher = more signal;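 note: binding of the protein to compounds printed on small-molecule microarray slides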
[8] = FRG1 promoter luciferase signal modulators, primary screen, FRG1 inhibition for FSHD, cell-based, C2C12 myotubes, firefly/Renilla luciferase, luminescence (AID 1084); conditions: higher = more signal, called active from +8 up or from −8 down
[9] = binders of probe aFST on microarray, primary screen, stem cell growth factor project, biochemical, small-molecule microarray, fluorescence 635/667 (AID 1086); conditions: higher = more signal;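 note: score merges 667 nm fluorescence with signal-to-noise of each printed compound spot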
[10] = binders of probe aHhip on microarray, primary screen, stem cell growth factor project, biochemical, small-molecule microarray, fluorescence 635/667 (AID 1087); conditions: higher = more signal;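 note: score merges spot fluorescence at 667nm with spot signal to noise ratio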

Chain of Neurogenic locus notch homolog protein 2 (Homo sapiens) (Q04721 whole entry, looked up, canonical isoform): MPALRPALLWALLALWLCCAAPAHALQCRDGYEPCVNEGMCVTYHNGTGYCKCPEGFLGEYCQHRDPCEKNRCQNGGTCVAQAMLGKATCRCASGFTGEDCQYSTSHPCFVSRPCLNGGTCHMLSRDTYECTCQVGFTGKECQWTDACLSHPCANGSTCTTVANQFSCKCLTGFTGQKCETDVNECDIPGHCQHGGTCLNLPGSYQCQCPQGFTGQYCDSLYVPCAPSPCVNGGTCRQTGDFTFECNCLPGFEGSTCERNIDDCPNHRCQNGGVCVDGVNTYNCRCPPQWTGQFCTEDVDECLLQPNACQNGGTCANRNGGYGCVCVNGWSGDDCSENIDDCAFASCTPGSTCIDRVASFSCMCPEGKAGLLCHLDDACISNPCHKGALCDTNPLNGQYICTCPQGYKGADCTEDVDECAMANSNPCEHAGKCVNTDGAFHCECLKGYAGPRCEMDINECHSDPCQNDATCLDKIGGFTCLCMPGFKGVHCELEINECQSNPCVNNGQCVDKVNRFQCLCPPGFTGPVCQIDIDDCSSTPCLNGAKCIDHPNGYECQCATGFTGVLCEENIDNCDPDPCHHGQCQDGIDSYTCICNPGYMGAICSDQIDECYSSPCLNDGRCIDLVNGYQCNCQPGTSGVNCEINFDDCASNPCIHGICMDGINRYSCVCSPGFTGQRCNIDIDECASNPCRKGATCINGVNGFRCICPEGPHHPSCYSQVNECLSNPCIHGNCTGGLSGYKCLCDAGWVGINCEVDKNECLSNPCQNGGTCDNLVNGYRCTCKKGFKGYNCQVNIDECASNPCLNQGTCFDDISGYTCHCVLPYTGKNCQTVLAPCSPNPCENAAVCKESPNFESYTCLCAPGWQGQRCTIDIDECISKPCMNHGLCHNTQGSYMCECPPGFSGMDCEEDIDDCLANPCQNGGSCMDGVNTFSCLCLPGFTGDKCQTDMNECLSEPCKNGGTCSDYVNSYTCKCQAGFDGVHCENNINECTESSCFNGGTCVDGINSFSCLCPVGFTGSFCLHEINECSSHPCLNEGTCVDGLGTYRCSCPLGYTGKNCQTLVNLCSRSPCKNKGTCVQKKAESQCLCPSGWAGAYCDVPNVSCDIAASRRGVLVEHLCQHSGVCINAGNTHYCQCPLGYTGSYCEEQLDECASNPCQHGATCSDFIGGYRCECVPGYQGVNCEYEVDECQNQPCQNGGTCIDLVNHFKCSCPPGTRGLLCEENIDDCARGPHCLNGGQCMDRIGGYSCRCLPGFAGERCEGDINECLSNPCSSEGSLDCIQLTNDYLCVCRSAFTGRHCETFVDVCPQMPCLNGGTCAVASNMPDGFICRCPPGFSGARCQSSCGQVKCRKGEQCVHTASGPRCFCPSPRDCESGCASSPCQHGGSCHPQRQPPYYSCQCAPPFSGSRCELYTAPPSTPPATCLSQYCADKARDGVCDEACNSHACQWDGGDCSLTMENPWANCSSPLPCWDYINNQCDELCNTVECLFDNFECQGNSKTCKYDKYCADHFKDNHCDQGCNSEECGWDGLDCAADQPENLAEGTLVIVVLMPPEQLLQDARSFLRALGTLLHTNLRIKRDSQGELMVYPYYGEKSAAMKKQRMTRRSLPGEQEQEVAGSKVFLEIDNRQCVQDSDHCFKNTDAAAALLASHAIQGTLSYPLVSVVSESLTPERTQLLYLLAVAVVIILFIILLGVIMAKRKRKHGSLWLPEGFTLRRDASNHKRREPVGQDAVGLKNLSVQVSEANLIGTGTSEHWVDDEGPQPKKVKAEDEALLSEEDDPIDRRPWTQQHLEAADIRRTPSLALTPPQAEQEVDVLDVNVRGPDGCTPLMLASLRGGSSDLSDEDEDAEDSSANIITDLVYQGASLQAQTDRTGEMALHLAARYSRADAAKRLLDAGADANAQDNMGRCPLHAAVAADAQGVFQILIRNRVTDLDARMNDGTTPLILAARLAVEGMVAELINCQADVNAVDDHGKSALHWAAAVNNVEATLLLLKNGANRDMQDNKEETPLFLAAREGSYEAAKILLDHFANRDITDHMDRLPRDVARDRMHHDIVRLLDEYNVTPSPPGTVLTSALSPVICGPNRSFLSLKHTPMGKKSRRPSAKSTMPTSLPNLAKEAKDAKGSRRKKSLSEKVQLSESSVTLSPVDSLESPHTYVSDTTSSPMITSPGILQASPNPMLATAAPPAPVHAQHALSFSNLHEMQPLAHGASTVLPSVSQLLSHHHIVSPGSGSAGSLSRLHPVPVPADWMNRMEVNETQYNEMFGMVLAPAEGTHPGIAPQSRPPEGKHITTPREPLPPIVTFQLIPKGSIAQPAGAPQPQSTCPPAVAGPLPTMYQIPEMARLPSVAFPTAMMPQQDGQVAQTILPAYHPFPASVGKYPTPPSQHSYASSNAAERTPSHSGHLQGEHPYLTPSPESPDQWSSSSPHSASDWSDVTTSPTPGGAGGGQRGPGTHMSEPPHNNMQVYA
Chain of Pro-neuregulin-1, membrane-bound isoform (Homo sapiens) (Q02297 whole entry, looked up, the tested form may be a part, canonical isoform): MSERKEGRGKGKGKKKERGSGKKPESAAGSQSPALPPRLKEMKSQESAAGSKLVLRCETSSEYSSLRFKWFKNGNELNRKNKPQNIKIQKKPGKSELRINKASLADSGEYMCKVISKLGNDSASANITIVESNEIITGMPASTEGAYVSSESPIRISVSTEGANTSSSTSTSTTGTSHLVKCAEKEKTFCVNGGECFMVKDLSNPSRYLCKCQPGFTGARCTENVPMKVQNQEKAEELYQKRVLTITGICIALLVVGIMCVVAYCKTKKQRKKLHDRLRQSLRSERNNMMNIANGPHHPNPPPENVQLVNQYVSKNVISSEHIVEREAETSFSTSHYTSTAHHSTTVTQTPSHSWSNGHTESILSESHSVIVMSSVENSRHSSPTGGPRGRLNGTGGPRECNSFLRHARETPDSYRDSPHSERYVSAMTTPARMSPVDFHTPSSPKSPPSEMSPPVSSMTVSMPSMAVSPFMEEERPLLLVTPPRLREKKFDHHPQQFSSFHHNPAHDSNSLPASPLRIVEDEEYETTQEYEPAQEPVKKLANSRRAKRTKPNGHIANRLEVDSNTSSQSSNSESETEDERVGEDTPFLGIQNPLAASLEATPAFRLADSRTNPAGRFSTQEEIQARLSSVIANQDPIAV

Compound | composite z-score [1] | composite z-score [2] | composite z-score [3] | composite z-score [4] | composite z-score [5] | composite z-score [6] | composite z-score [7] | z-score [8] | composite z-score [9] | composite z-score [10]
Cc1ccc(S[C@]2(C(=O)NCC(F)(F)F)CC(=O)N(Cc3cc(C(F)(F)F)cc(C(F)(F)F)c3)[C@@H]2c2ccc(CO)cc2)cc1 | -0.26 | -1.74 | -0.133 | -0.232 | -0.995 | 1.09 | -0.353 | 0.0697 (inactive) | -0.234 | -0.0994
CCCCN1CC=CC23O[C@@H]4/C=C\CCC(C)OC(=O)C4[C@H]2C(=O)N(CCCO)[C@@H]3C1=O (stereo not given in full) | 0.35 | -0.913 | -0.195 | -0.317 | -0.962 | 1.93 | 1.1 | -0.313 (inactive) | -0.663 | -0.306
[N-]=[N+]=Nc1ccccc1C[C@]1(C(=O)N2CCOCC2)COC(c2ccc(OCCCO)cc2)=N1 | -0.0495 | 0.713 | -0.0442 | 0.261 | 1.35 | 1.38 | 1.19 | 1.71 (inactive) | 1.28 | -0.0617
C=CCC(OC(C)=O)[C@@H]1[C@@H](N(Cc2cc3ccccc3o2)C(=O)Cc2ccc(F)cc2)c2cc(OCCCO)ccc2N1C(=O)Cc1ccc2ccccc2c1 (stereo not given in full) | -0.367 | -0.804 | -0.017 | -0.469 | -0.665 | -0.436 | 0.112 | -1.47 (inactive) | 0.0652 | -0.306
C#Cc1cc2ccccc2oc1=O | 0.985 | -0.109 | 0.153 | -0.232 | -1.81 | 0.785 | 1.29 | 1.35 (inactive) | -0.839 | -0.14
NC(=O)NCC#Cc1ccc2c(c1)[C@]1(C(=O)N2)[C@H](C(=O)N2CCN(c3ncccn3)CC2)[C@H]2C(=O)O[C@H](c3ccccc3)[C@H](c3ccccc3)N2[C@@H]1c1ccc(O)cc1 | -0.141 | 0.143 | -0.0328 | 0.861 | 1.17 | 0.575 | 0.664 | 0.234 (inactive) | 1.1 | 0.141
C=CCC(OC(C)=O)[C@@H]1[C@@H](N(Cc2ccc(-c3cccc(C(F)(F)F)c3)o2)C(=O)Cc2ccc(OC)cc2)c2cc(OCCCO)ccc2N1C(=O)c1ccc(-c2ccccc2)cc1 (stereo not given in full) | -0.124 | 0.004 | -0.0796 | 0.0554 | -0.57 | 0.168 | 0.0604 | -0.461 (inactive) | 0.214 | 0.382
CN(C)c1ccc(C(O)C2C=CC3C(=O)NC(=O)C3N2Nc2ccccn2)cc1 (stereo not given) | -0.142 | 1.55 | -0.0982 | 0.68 | 1.5 | 1.15 | 1.41 | 2.15 (inactive) | 0.995 | -0.134
Cc1ccc(C(C)CC(O)C2C=CC3C(=O)N(c4ccccc4)C(=O)C3N2Nc2ccccc2)o1 (stereo not given) | -0.172 | -0.314 | -0.087 | 0.504 | 1.65 | 1.18 | 1.21 | -0.0963 (inactive) | 1.51 | 0.113
CO[C@H]1O[C@H](CO)[C@@H](OC(=O)Nc2ccccc2)[C@H](OC(=O)c2cc3ccccc3[nH]2)[C@H]1OC(=O)c1cc2ccccc2[nH]1 | 0.731 | 0.0889 | 0.0336 | 0.886 | 0.518 | 1.18 | 0.495 | -0.542 (inactive) | 0.219 | -0.0994
COC(=O)[C@@]1(Cc2ccccc2)[C@H]2c3cc(C(=O)N(C)C)n(Cc4ccc(C)o4)c3C[C@H]2CN1C(=O)c1ccccc1 | 1.97 | 0.6 | 0.632 | 0.685 | 1.36 | 1.47 | 1.15 | 0.495 (inactive) | 1.91 | 0.414
CCCCC(CC)C(O)C1C=CC2C(=O)N(c3ccccc3)C(=O)C2N1Nc1ccccc1F (stereo not given) | 0.0758 | 0.39 | 0.151 | 0.972 | 1.54 | -0.144 | 1.21 | 0.39 (inactive) | 0.727 | -0.123
Cc1ccc(N2C(=O)c3ccccc3[C@@H](C(=O)NCCCN(C)C)[C@@H]2c2ccc(CO)cc2)nc1 | 1.36 | -0.538 | 0.111 | -0.533 | -0.854 | 1.02 | 1.44 | 0.298 (inactive) | 0.282 | -0.757
NCCCCCNC(=O)[C@H]1C[C@H]2C(=O)N3CCC[C@H]3C(=O)N2[C@H]1c1cccc(OCCO)c1 | 1.46 | 0.161 | -0.0448 | 0.179 | -0.0052 | 1.52 | 1.43 | 1.91 (inactive) | 0.534 | 0.0873
[N-]=[N+]=Nc1ccccc1C[C@@]1(C(N)=O)N=C(c2ccc(OCCCO)cc2)O[C@@H]1c1ccccc1N=[N+]=[N-] | 0.613 | 0.338 | -0.0751 | 0.684 | 1.45 | 0.467 | 1.26 | 0.0144 (inactive) | 0.493 | 0.0722
Cc1ccccc1C(O)C1C=CC2C(=O)NC(=O)C2N1Nc1ccccn1 (stereo not given) | 0.888 | 0.127 | -0.129 | 0.0133 | 0.135 | 0.401 | -0.0441 | 1.08 (inactive) | -0.0817 | -0.134
COc1ccc([Si](C)(C)[C@H]2[C@H](CC(=O)N(CCO)Cc3ccccc3)O[C@@]3(C(=O)N(C)c4c(Br)cc(C)cc43)[C@@H]2C)cc1 | 0.145 | 0.671 | -0.0861 | 0.208 | -0.0381 | 0.435 | 1.22 | -2.73 (inactive) | 0.152 | 0.107
COc1ccc(C#Cc2ccc3c(c2)[C@]2(C(=O)N3)[C@H](c3ccc(OCCO)cc3)N3[C@H](c4ccccc4)[C@H](c4ccccc4)OC(=O)[C@H]3[C@@H]2C(=O)NC[C@H](O)c2ccccc2)cc1 | -0.338 | 0.411 | -0.0276 | 0.422 | 1.16 | 1.55 | 1.13 | -0.164 (inactive) | 0.547 | -0.236
O=C1N(CCS(=O)(=O)c2ccccc2)c2ccccc2[C@H]2OC(c3ccc(OCCCO)cc3)=N[C@@]12Cc1ccccc1 | 0.529 | 0.756 | 0.0918 | 0.102 | 0.918 | -0.0845 | 1.29 | -0.375 (inactive) | 0.772 | -0.0663
C#CCN(Cc1ccccc1Br)[C@H](/C=C/c1ccccc1)[C@@H](O)Cc1ccccc1 | 1.6 | -0.145 | -0.164 | -0.738 | -1.09 | -0.316 | -0.289 | -2.05 (inactive) | -0.722 | 0.0373
CCCCCN1CC=CC23O[C@@H]4C=CCCOC(=O)C4[C@H]2C(=O)N(CCCCCCO)[C@@H]3C1=O (stereo not given in full) | 0.0199 | -0.336 | -0.169 | 0.0401 | -0.812 | 1.98 | 0.99 | -0.457 (inactive) | -0.658 | -0.0994
CCN(CC)c1ccc(N2CC=CC34O[C@@H]5/C=C\CCCOC(=O)C5[C@H]3C(=O)N(C(C)CO)[C@@H]4C2=O)cc1 (stereo not given in full) | -0.136 | -0.207 | -0.175 | -0.136 | -0.0693 | 1.87 | 1.31 | -0.768 (inactive) | -0.285 | -0.236
C=CC[C@@]1(C(=O)NCCCOC)N=C(c2ccc(OCCCO)cc2)O[C@@H]1c1ccccc1N=[N+]=[N-] | 0.165 | 0.252 | 0.0442 | 0.469 | 0.798 | 1.67 | 1.21 | 2.26 (inactive) | 1.06 | -0.0645
C=C[C@H]1C(C(=O)OCC)=CC[C@@H](c2ccccc2)N1S(=O)(=O)c1ccc(C)cc1 | 0.131 | 0.431 | 0.16 | 0.693 | 1.25 | 1.04 | 0.779 | -3.11 (inactive) | 0.992 | -0.266
C=C(/C(=C/C[C@H](OC(C)=O)c1ccc(CO)o1)c1cnc2ccccc2c1)C(C)C | -0.519 | 1.01 | 0.0122 | 1.01 | 1.5 | 1.68 | 1.04 | 0.938 (inactive) | 0.846 | -0.0296
C=CCOC(=O)[C@@H]1[C@H]2C(=O)O[C@H](c3ccccc3)[C@H](c3ccccc3)N2[C@H](c2ccc(OCCOC(=O)[C@@H]3C[C@@H]4C(=O)N[C@@H](CCCC[N+](C)(C)C)C(=O)N4[C@@H]3c3ccc(O)cc3)cc2)[C@@]12C(=O)Nc1ccc(I)cc12 | -0.106 | 0.956 | -0.0005 | 0.884 | 0.617 | 1.2 | 1.38 | 3.51 (inactive) | -0.0446 | -0.16
NC(=O)NCC#Cc1ccc2c(c1)[C@]1(C(=O)N2)[C@H](c2ccccc2OCCO)N2[C@H](c3ccccc3)[C@H](c3ccccc3)OC(=O)[C@H]2[C@@H]1C(=O)O | 0.129 | 0.443 | -0.0383 | -0.0167 | -0.243 | 1.11 | -0.0034 | 0.233 (inactive) | -0.362 | -0.438
CCCCCN1CC=CC23O[C@@H]4/C=C\CCCOC(=O)C4[C@H]2C(=O)N(C(C)CO)[C@@H]3C1=O (stereo not given in full) | 0.378 | -1.3 | -0.219 | -0.756 | -0.814 | 1.15 | 1.16 | -0.508 (inactive) | -0.738 | -0.399
C=C(C(=O)CC[C@H](OC(=O)c1ccccc1-c1ccccc1C(=O)O)c1cccc(OCCO)c1)C(C)C | -0.337 | -0.062 | -0.109 | 0.211 | -0.275 | 0.262 | 0.0799 | -0.0752 (inactive) | -0.224 | -0.134
CCC1=C2CN(Cc3ccccc3)[C@@H](C(=O)Cc3ccccc3)C2C=CCC1 (stereo not given in full) | -0.317 | -0.756 | -0.0909 | 0.083 | -0.227 | 0.271 | 0.441 | -1.02 (inactive) | 0.0633 | -0.0994
